The list is not random: actives were taken first. Their share in the collection is about 4%.
Arbovirus anti: arbovirus infection inhibition. arbovirus infection cell-based antiviral screen. inhibition, % at 10 µM. actives 0.37% (n = 200,000). AID 1251; in the data active = inhibition above about 30%
HSV replic up: increases HSV replication in cells; HSV replication augmentation in cells, fold increase; maximum fold increase; actives 0.005% (n = 220,000); in the data active = maximum fold increase above about 1.5; inconclusive = no clear call, values can overlap the other calls; tested in PC3 cells
Measles CPE: protection of cells from measles virus | actives 1.5% (n = 140,000) | Measles virus-infected cells, CPE protection, absorbance | protection (pct of control), % at 4 µM; in the data active = protection mostly above about 24%, no sharp cut-off; inactive = mostly below about 26%
ROMK primary: modulators of human ROMK potassium channel | actives 2% (n = 130,000) | Tet-inducible ROMK, thallium flux fluorescence; actives lie on both sides | B-score at 10 µM | AID 1918;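 active = signal ratio slope over the read window, or its plate-corrected B-score, at least 3 SD from the plate mean, either direction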;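 note: B-score of the F/F0 ratio slope over 7 to 12 s after thallium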
Target sequence (P48048 whole entry, looked up): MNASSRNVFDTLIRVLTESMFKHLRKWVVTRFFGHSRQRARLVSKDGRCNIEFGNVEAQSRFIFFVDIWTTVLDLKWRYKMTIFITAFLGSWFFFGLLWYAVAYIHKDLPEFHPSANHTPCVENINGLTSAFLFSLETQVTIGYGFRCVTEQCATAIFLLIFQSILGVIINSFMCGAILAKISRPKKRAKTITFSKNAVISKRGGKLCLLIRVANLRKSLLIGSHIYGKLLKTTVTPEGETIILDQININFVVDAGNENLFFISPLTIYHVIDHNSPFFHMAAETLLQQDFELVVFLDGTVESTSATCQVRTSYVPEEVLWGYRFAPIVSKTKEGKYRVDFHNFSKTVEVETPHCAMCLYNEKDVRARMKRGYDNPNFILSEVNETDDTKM
KCC2 mod: KCC2 (human) Cl- transport modulation. Q9H2X9. actives 2.2% (n = 190,000). KCC2 cells, thallium flux FluoZin-2 fluorescence. B-score of Tl+ flux slope (higher = more flux/activation; lower = inhibition) at 10 µM. AID 1456;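 active = thallium flux slope and its plate-corrected score both differing from the plate sample mean at a set confidence after two filtering rounds, in either direction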;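 note: slope of fluorescence scaled to starting intensity during 10 to 20 s after thallium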
KCC2 sec1: confirmation of human KCC2 transport modulators. HEK293-KCC2, thallium flux, FluoZin2 fluorescence; active compounds read high. AID 1713. actives 15% (n = 3,700). normalised thallium flux (F/F0 slope) at 10 µM. shares compounds with KCC2 mod;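 active = thallium flux slope above the same plate's solvent-only control mean plus 3 SD; inconclusive = the two replicate wells disagree; inactive = no significant difference from solvent-only control wells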
KCC2 bumet counter: bumetanide-insensitive thallium flux in KCC2 cells with ouabain, counter-screen | shares compounds with KCC2 mod | HEK293-KCC2 + bumetanide/ouabain, thallium flux FluoZin2; active compounds read high | normalized thallium flux at 10 µM | actives 49% (n = 3,700) | AID 1714;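 active = thallium entry rate above the same plate's blocked-transporter control wells by more than 3 SD; inconclusive = the two repeat wells disagree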;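 note: raw slope of fluorescence over initial fluorescence between 10 and 20 s after thallium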
KCC2 sec2: confirmation of human KCC2 transport modulators; shares compounds with KCC2 mod; HEK293-KCC2, thallium flux FluoZin2 fluorescence; actives lie on both sides; F/F0 rise rate, 10–20 s post-thallium; normalized thallium flux at 10 µM; actives 23% (n = 3,700);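 active = thallium flux slope more than 3 SD above or below the plate's solvent-only control mean, mostly below; inconclusive = the two repeat wells disagreed; inactive = no significant shift from solvent-only controls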;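 note: raw slope with 0.1% DMSO as baseline and bumetanide as block control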
HEK293 Tl flux: counter-screen for KCC2 modulators: effect in parental HEK293 cells; shares compounds with KCC2 mod; thallium flux FluoZin2, ouabain; baseline-ratio fluorescence slope, 10–20 s after thallium; thallium flux rate (normalised fluorescence) at 10 µM; actives 46% (n = 3,700); AID 1716;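 active = thallium flux rate significantly above the same plate's solvent-only control wells, beyond their mean plus 3 SD; inconclusive = the two replicate wells gave conflicting results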
KCC2 retest ouab: confirmation of human KCC2 modulators with ouabain; shares compounds with KCC2 mod; HEK293-KCC2, thallium flux FluoZin2 fluorescence; bidirectional: low = inhibitor, high = activator; raw Tl+ flux slope (below DMSO = inhibition, above = activation) at 10 µM; actives 48% (n = 3,700);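 active = thallium flux slope beyond 3 SD from same-plate DMSO control mean in most replicates, usually higher, sometimes lower; inconclusive = repeat tests gave conflicting results; inactive = no significant difference from controls in most replicates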;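 note: slope of initial-normalized fluorescence between seconds 10 and 20 after thallium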
HEK293 Tl flux2: parental HEK flux effect, counter-screen 2 | HEK293 parental, thallium flux FluoZin-2 fluorescence slope | shares compounds with KCC2 mod | actives 33% (n = 3,700) | thallium flux slope at 10 µM;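 active = thallium flux slope above the same plate's solvent-control mean plus 3 SD in both duplicate wells; inconclusive = duplicate wells that disagreed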;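 note: run without ouabain in cells lacking the KCC2 cotransporter; slope of fluorescence scaled to its starting value between 10 and 20 s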
* = called active by the depositor.

How did Cc1sc2ncnc(SCC(=O)Nc3nc(-c4ccc(F)c(F)c4)cs3)c2c1C do in these assays?
Arbovirus anti: -8.9; HSV replic up: inactive; ROMK primary: 0.454; KCC2 mod: 45*; KCC2 sec1: 0.0258*; KCC2 bumet counter: 0.0779*; KCC2 sec2: 0.0459*; HEK293 Tl flux: 0.0398*; KCC2 retest ouab: 0.0716*; HEK293 Tl flux2: 0.0224*

What do the screens show for `Cc1c(CCOC(=O)c2cc([N+](=O)[O-])cc([N+](=O)[O-])c2)sc[n+]1CC(=O)c1ccccc1`?
Arbovirus anti: -0.1; HSV replic up: inactive; ROMK primary: -0.538; KCC2 mod: 0.814

How did Cc1cc(C=NCCO)c(C)n1-c1cc(Cl)ccc1Cl do in these assays?
Arbovirus anti: 16.2; HSV replic up: inactive; KCC2 mod: -0.208

Results for CC(C)CCNC(=O)COC(=O)/C=C/c1ccc2ccccc2n1 ?
Arbovirus anti: 3.6; HSV replic up: inactive; ROMK primary: -0.291; KCC2 mod: -3.95*; KCC2 sec1: 0.0166; KCC2 bumet counter: 0.00525; KCC2 sec2: 0.0238*; HEK293 Tl flux: 0.00763; KCC2 retest ouab: 0.0135*; HEK293 Tl flux2: 0.0098

Results for COc1ccc2nc(NC(=O)CSc3nnc(-c4ccoc4C)n3C)sc2c1 ?
Arbovirus anti: 2.8; HSV replic up: inactive; Measles CPE: 19.1; KCC2 mod: -3.79*; KCC2 sec1: 0.00737; KCC2 bumet counter: inconclusive; KCC2 sec2: 0.0321; HEK293 Tl flux: 0.00426; KCC2 retest ouab: 0.0152*; HEK293 Tl flux2: 0.0113

What do the screens show for `COCCN(C(=O)CNC(=O)c1cccs1)C(C(=O)NC1CCCCC1)c1ccco1` (centres undefined)?
Arbovirus anti: 1.6; HSV replic up: inactive; Measles CPE: 2.1; ROMK primary: -0.0309; KCC2 sec1: 0.00698; KCC2 bumet counter: 0.0041; KCC2 sec2: 0.034; HEK293 Tl flux: 0.00695; KCC2 retest ouab: 0.019; HEK293 Tl flux2: 0.0113

How did COc1ccc(/C=N/NC(=S)Nc2cc(C(F)(F)F)ccc2Cl)cc1 do in these assays?
HSV replic up: inactive; KCC2 mod: 0.167

Results for Nc1ncccc1OCc1ccc(Cl)c(Cl)c1 ?
HSV replic up: inactive; ROMK primary: -0.232; KCC2 mod: -0.179

Results for CCOC(=O)N=Nc1c(O)n(Cc2ccccc2)c2ccccc12 ?
Arbovirus anti: -6.0; HSV replic up: inactive; ROMK primary: -0.678; KCC2 mod: 6.88*; KCC2 sec1: 0.00571; KCC2 bumet counter: 0.0125*; KCC2 sec2: 0.0342; HEK293 Tl flux: 0.0121*; KCC2 retest ouab: 0.0229; HEK293 Tl flux2: 0.0139*

Results for S=c1nc(-c2csc3c2CCCC3)[nH][nH]1 ?
Arbovirus anti: -3.0; HSV replic up: inactive; ROMK primary: -0.507; KCC2 mod: 4.2*; KCC2 sec1: 0.0158; KCC2 bumet counter: 0.0156*; KCC2 sec2: 0.0313; HEK293 Tl flux: 0.0148*; KCC2 retest ouab: 0.0221*; HEK293 Tl flux2: 0.0172*

Results for COc1ccc(C(C)=O)cc1CN1CCCCC1 ?
Arbovirus anti: -3.6; HSV replic up: inactive; Measles CPE: 3.0; KCC2 mod: -1.15

What do the screens show for `CCOC(=O)Nc1ccc([N+](=O)[O-])cc1OC`?
HSV replic up: inactive

How did CCSc1ncnc2sc(C)c(C)c12 do in these assays?
Arbovirus anti: 5.1; HSV replic up: inactive; Measles CPE: 20.1; ROMK primary: -1.8; KCC2 mod: -0.762

Results for COc1ccc(-c2csc(NC(=S)NC(=O)c3cccs3)n2)cc1OC ?
Arbovirus anti: -12.9; HSV replic up: inactive; ROMK primary: 0.339; KCC2 mod: 31.4*; KCC2 sec1: 0.01*; KCC2 bumet counter: 0.0458*; KCC2 sec2: 0.0561*; HEK293 Tl flux: 0.0445*; KCC2 retest ouab: 0.0476*; HEK293 Tl flux2: 0.0444*

What do the screens show for `Cc1cccc(N/C(=N\S(=O)(=O)c2ccccc2)C(F)(F)F)c1`?
Arbovirus anti: 7.9; Measles CPE: 5.7; KCC2 sec1: 0.00528; KCC2 bumet counter: inconclusive; KCC2 sec2: 0.0287; HEK293 Tl flux: 0.0102*; KCC2 retest ouab: 0.0202; HEK293 Tl flux2: 0.0111

What do the screens show for `CC(=O)OCC1OC(c2ccccc2)C(OC(C)=O)C(OC(C)=O)C1OC(C)=O` (centres undefined)?
Arbovirus anti: 12.4; HSV replic up: inactive; Measles CPE: 4.2; KCC2 mod: 4.35*; KCC2 sec1: 0.00639; KCC2 bumet counter: 0.00498; KCC2 sec2: inconclusive; HEK293 Tl flux: 0.00711; KCC2 retest ouab: 0.0175; HEK293 Tl flux2: 0.0105

How did Cc1nc(SC2CC(=O)N(c3ccccc3)C2=O)nc2c1CCCC2 (centres undefined) do in these assays?
Arbovirus anti: 20.6; HSV replic up: inactive; Measles CPE: 74.6*; ROMK primary: -0.35; KCC2 sec1: 0.0062; KCC2 bumet counter: 0.00376; KCC2 sec2: 0.0263*; HEK293 Tl flux: inconclusive; KCC2 retest ouab: 0.016*; HEK293 Tl flux2: 0.0101

How did O=C(NC(=S)Nc1ccc(N2CCCCC2)c(Cl)c1)c1ccc2c(c1)OCCO2 do in these assays?
Arbovirus anti: 8.2; Measles CPE: 6.9; ROMK primary: -0.0967; KCC2 mod: -0.892

How did S=c1[nH]cc(Cc2ccccc2)s1 do in these assays?
Arbovirus anti: -7.7; HSV replic up: inactive; Measles CPE: 40.7; ROMK primary: 0.676; KCC2 mod: 40*; KCC2 sec1: 0.0263*; KCC2 bumet counter: 0.117*; KCC2 sec2: 0.0316; HEK293 Tl flux: 0.0345*; KCC2 retest ouab: 0.0684*; HEK293 Tl flux2: 0.0207*

High-throughput results as filed in PubChem.
